This is part of a sample that, as a whole, favours compounds with a hit. Of some 83,000 tested, about 20% had one in any assay.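 Growth was measured after 48 h exposure to one concentration of compound in 96-well plates. Values under 10 count as active.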 Activity calls are given as the source filed them.
Experiments:
Experiment in all cases: NCI-60 one-dose screen, 48 h (100 = growth as untreated, 0 = no growth, -100 = all killed)
Conditions in all cases: 10 µM unless noted
NCI-H23 lung = test system: NCI-H23 lung
NCI-H226 lung = test system: NCI-H226 lung
NCI-H322M lung = test system: NCI-H322M lung
HOP-62 NSCLC = test system: HOP-62 NSCLC
NCI-H460 lung = test system: NCI-H460 lung
HOP-92 NSCLC = test system: HOP-92 NSCLC
NCI-H522 lung = test system: NCI-H522 lung
A549/ATCC NSCLC = test system: A549/ATCC NSCLC
786-0 renal = test system: 786-0 renal
COLO 205 colon = test system: COLO 205 colon

Measured: growth

N#Cc1c(NC(=O)c2cccs2)[n+]([O-])c2ccc(F)cc2[n+]1[O-]
inactive: NCI-H23 lung 98.5% | NCI-H226 lung 88.6% | NCI-H322M lung 99.1% | HOP-62 NSCLC 68.1% | NCI-H460 lung 99.1% | HOP-92 NSCLC 73.3% | NCI-H522 lung 87% | A549/ATCC NSCLC 106% | 786-0 renal 103% | COLO 205 colon 86.1%

CO[C@H]1C[C@@H]2CC[C@@H](C)[C@@](O)(O2)C(=O)C(=O)N2CCCC[C@H]2C(=O)O[C@H]([C@H](C)C[C@@H]2CC[C@@H](OP(C)(C)=O)[C@H](OC)C2)CC(=O)[C@H](C)/C=C(\C)[C@@H](O)[C@@H](OC)C(=O)[C@H](C)C[C@H](C)\C=C/C=C/C=C/1C
inactive: NCI-H23 lung 57.5% | NCI-H226 lung 40.9% | NCI-H322M lung 54.5% | HOP-62 NSCLC 28.5% | NCI-H460 lung 40.4% | HOP-92 NSCLC 36.2% | NCI-H522 lung 31.8% | A549/ATCC NSCLC 34.6% | 786-0 renal 53.3% | COLO 205 colon 52.6%

COc1cc(Nc2c(C#N)cnc3cc(OCCCN4CCN(C)CC4)c(OC)cc23)c(Cl)cc1Cl
active: COLO 205 colon 6.9%
inactive: NCI-H23 lung 61.5% | NCI-H226 lung 78.4% | NCI-H322M lung 13.3% | HOP-62 NSCLC 61.3% | NCI-H460 lung 38.6% | HOP-92 NSCLC 98% | NCI-H522 lung 14.5% | A549/ATCC NSCLC 36.1% | 786-0 renal 67.7%

Cc1ccc(F)c(NC(=O)Nc2ccc(-c3cccc4[nH]nc(N)c34)cc2)c1
active: NCI-H23 lung 9.14% | HOP-62 NSCLC -7.49% | NCI-H522 lung -23.3% | A549/ATCC NSCLC -50.5% | COLO 205 colon -48.7%
inactive: NCI-H226 lung 57.6% | NCI-H322M lung 21.5% | NCI-H460 lung 10.2% | HOP-92 NSCLC 63.8% | 786-0 renal 36.4%

CNC(=O)c1cccc2cc(Oc3ccnc4cc(OCC5(N)CC5)c(OC)cc34)ccc12
inactive: NCI-H23 lung 63.9% | NCI-H226 lung 47.1% | NCI-H322M lung 74.3% | HOP-62 NSCLC 51.7% | NCI-H460 lung 56% | HOP-92 NSCLC 64.6% | NCI-H522 lung 46.3% | A549/ATCC NSCLC 57.4% | 786-0 renal 76.8% | COLO 205 colon 58%

CC(=O)OC1Oc2ccccc2-c2oc(=O)c(-c3cc4ccc(N(C)C)cc4oc3=O)cc21 (stereo not given)
active: HOP-92 NSCLC -3.58% | NCI-H522 lung 6.65%
inactive: NCI-H23 lung 36.4% | NCI-H226 lung 55% | NCI-H322M lung 69.4% | HOP-62 NSCLC 69.4% | NCI-H460 lung 75.4% | A549/ATCC NSCLC 61.2% | 786-0 renal 55.2% | COLO 205 colon 67.3%

CC(C)(C)C(=O)OCOP(=O)(OCOC(=O)C(C)(C)C)C1CCCN(OC(=O)c2ccccc2)C1=O (stereo not given)
inactive: NCI-H23 lung 16.8% | NCI-H226 lung 34.9% | NCI-H322M lung 21.2% | HOP-62 NSCLC 22.8% | NCI-H460 lung 15.6% | HOP-92 NSCLC 29.3% | NCI-H522 lung 12.9% | A549/ATCC NSCLC 24.6% | 786-0 renal 17.8% | COLO 205 colon 14.3%

CNC(=O)c1ccccc1Nc1nc(Nc2ccc3c(c2OC)CCC[C@H](N2CCN(CCO)CC2)C3)ncc1Cl
active: NCI-H322M lung 5.21% | HOP-62 NSCLC -48.7% | NCI-H460 lung 0.445% | HOP-92 NSCLC -30.7% | NCI-H522 lung -47.9% | A549/ATCC NSCLC -31.7% | 786-0 renal -66.1% | COLO 205 colon -64.7%
inactive: NCI-H23 lung 16.3% | NCI-H226 lung 28.6%

CC1(O)CCC(Nc2cc(-c3ccc(C(F)(F)F)cc3)c(C#N)c3nc4ccccc4n23)CC1 (stereo not given)
inactive: NCI-H23 lung 81.9% | NCI-H226 lung 71% | NCI-H322M lung 89.9% | HOP-62 NSCLC 64.7% | NCI-H460 lung 68.7% | HOP-92 NSCLC 52.5% | NCI-H522 lung 63.2% | A549/ATCC NSCLC 56% | 786-0 renal 70.7% | COLO 205 colon 61%

CN(C)C/C=C/C(=O)Nc1cc2c(Nc3ccc(F)c(Cl)c3)ncnc2cc1O[C@H]1CCOC1
active: NCI-H23 lung -11.7% | NCI-H226 lung -7.37% | NCI-H322M lung -16.4% | HOP-62 NSCLC -10.8% | NCI-H460 lung 4.3% | HOP-92 NSCLC -11.5% | NCI-H522 lung -55.6% | A549/ATCC NSCLC 3.14% | 786-0 renal 8.66% | COLO 205 colon -65.1%

CC(C)(O)CC(=O)NCCn1ccc2ncnc(Nc3ccc(Oc4cccc(C(F)(F)F)c4)c(Cl)c3)c21
active: NCI-H322M lung -2.67% | HOP-62 NSCLC -12.2% | HOP-92 NSCLC -23.1% | NCI-H522 lung -20.4% | A549/ATCC NSCLC 1.14% | COLO 205 colon -67.4%
inactive: NCI-H23 lung 20% | NCI-H226 lung 26.1% | NCI-H460 lung 11.1% | 786-0 renal 22.6%

O=C1NC(=O)C(c2cnc3ccccn23)=C1c1cn2c3c(cc(F)cc13)CN(C(=O)N1CCCCC1)CC2
inactive: NCI-H23 lung 82.1% | NCI-H226 lung 46% | NCI-H322M lung 72% | HOP-62 NSCLC 26.1% | NCI-H460 lung 39.1% | HOP-92 NSCLC 83% | NCI-H522 lung 38.7% | A549/ATCC NSCLC 34.8% | 786-0 renal 31.1% | COLO 205 colon 26.7%

COc1cc2c(cc1OCCCN1Cc3ccc(OCCCCC(=O)N4CCC(CCN5CCCC5)CC4)cc3C1)N=C(N)C21CCCC1
inactive: NCI-H23 lung 84.5% | NCI-H226 lung 106% | NCI-H322M lung 107% | HOP-62 NSCLC 79.9% | NCI-H460 lung 102% | HOP-92 NSCLC 78.7% | NCI-H522 lung 50.7% | A549/ATCC NSCLC 85% | 786-0 renal 85.4% | COLO 205 colon 42.4%

From PubChem BioAssay (NCI)
